High-throughput results as filed in PubChem BioAssay.
Vaccinia Venus = inhibitors of vaccinia virus (Venus reporter); 0.46% of 330,000 active; Potency, µM (series often up to 36.5 µM), usual class: inhibitors; AID 720580; Vaccinia virus Venus reporter expression, fluorescence; calls by dose curve; tested in A549 cells; note: nearly all actives have a fitted effect of over 30% in size
VACV mCherry inh = vaccinia inhibition (mCherry reporter) | Vaccinia virus mCherry reporter infection, fluorescence | Potency, µM (top dose mostly 36.5 µM), most hits filed as inhibitors | 0.63% of 310,000 active | AID 720579; calls by dose curve; tested in A549 cells; note: nearly all actives have a fitted effect of over 35% in size
FMDV inh = blocks foot and mouth disease virus | FMDV antiviral cell-based qHTS | Potency, µM (top dose mostly 57.9 µM), most hits filed as inhibitors | 1.2% of 410,000 active | AID 1159524; calls by dose curve; tested in HEK293T cells; note: read-out not given here; nearly all actives have a fitted effect of over 45% in size
Marburg entry inh = Marburg virus entry inhibition; Marburg virus pseudotyped entry inhibition, cell reporter; Potency, µM (top dose mostly 37.8 µM), hits mostly inhibitors; 1.8% of 300,000 active; calls by dose curve; tested in HEK293 cells
Sm TGR inh = S. mansoni TGR enzyme inhibition; purified TGR, DTNB reduction, TNB absorbance 405 nm; Potency, µM (titrated, usually from 114 µM), most hits filed as inhibitors; 3% of 360,000 active; active = well fitted inhibition curve with a large enough effect; inconclusive = small, poorly fitted or top-dose-only effect; inactive = no such curve, though single readings can be large or run the other way; note: nearly all actives have a fitted effect of over 60% in size
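TGR 20 nM + NADPH 100 uM (dispensed conc.), cpd preinc 15 min RT; start with NADPH (500 uM addition) then DTNB (15 mM addition). Kinetic TNB absorbance, 405 nm filter. Four-parameter Hill fit across titration.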
LASV entry inh = Lassa virus entry inhibition. Lassa virus pseudotype entry inhibition, cell reporter. Potency, µM (series often up to 37.9 µM), actives largely listed as inhibitors. 1.2% of 300,000 active. AID 540256; calls by dose curve; tested in HEK293 cells; note: nearly all actives have a fitted effect of over 50% in size
Hits are given with their value; . = inactive; ? = inconclusive; / = no result given; ! = not confirmed by another sample; [ ] = remark or other dose. Hits are enriched below; roughly 5.4% of the tested compounds scored in any of these assays.

SMILES | Vaccinia Venus | VACV mCherry inh | FMDV inh | Marburg entry inh | Sm TGR inh | LASV entry inh
O=C(CSc1nnc(-c2ccc(S(=O)(=O)N3CCCC3)cc2)o1)NCC1CCCO1 (centres undefined) | 4.5µM | 4µM | . | ? | . | .
COc1ccc(NC(C)C(=O)N/N=C/c2ccccc2OCc2cccc(Br)c2)cc1 (centres undefined) | . | . | . | ? | . | 11µM
CC(C)(C)C(=O)Cn1c(=O)n(CCCCCC(=O)NCc2ccc3c(c2)OCO3)c(=O)c2sccc21 | . | . | . | . | . | .
N[C@H](Cc1ccc(N(CCCl)CCCl)cc1)C(=O)O | / | / | / | 5.8µM | / | /
C=C(Cl)CSC(=S)N(CC)CC | . | . | . | . | ? | /
COc1cc(C2NC(=O)c3ccccc3O2)cc(OC)c1OC (centres undefined) | / | / | . | . | . | .
NS(=O)(=O)c1ccc(N2N=C(c3ccc(Br)cc3)CC2c2ccc(F)cc2)cc1 (centres undefined) | 11µM | 16µM | 22µM | 10µM | . | 7.9µM
CCN(CC)CCCNc1ccc2ncn3c4ccc(O)cc4c(=O)c1c23 | ? | 0.891µM | ? | ? | / | ?
CSc1nc(-c2ccco2)nn1C(=O)c1ccc(C)cc1 | . | . | . | . | ? | ?
NS(=O)(=O)c1ccc(NC2=CC(=O)C(=O)c3ccccc32)cc1 | ? | . | 25µM | . | . | .
CC(Oc1ccc(Cl)cc1Cl)c1nc(-c2ccc(NC(=O)c3ccncc3)cc2)no1 (centres undefined) | / | / | 16µM | ? | . | ?
CCOC(=O)/C(=C\c1ccccc1)C(=O)c1cc(C(C)=O)c(Nc2ccccc2)s1 | . | . | 14µM | ? | . | ?
C#CCSc1nnnn1-c1cccc(Cl)c1 | . | . | . | 3.2µM | . | ?
CCc1ccc(-n2c(=O)c3c4c(sc3n(CC(=O)N3CCC(C)CC3)c2=O)CCC4)cc1 | . | . | . | . | . | .
CN(C)Cc1cc(C(C)(C)C)c(O)c(C(C)(C)C)c1 | . | . | . | . | 22µM | .
CC(=O)c1cccc(S(=O)(=O)N2CCn3cccc3C2C)c1 (centres undefined) | / | / | . | / | 32µM | /
CCn1cc(C(=O)NCc2ccco2)c(=O)c2cc(F)c(N3CCN(C(=O)c4ccco4)CC3)cc21 | ? | . | ? | ? | 20µM | ?
COc1ccc(O)c(/C=N/NC(=O)CN2CCS(=O)(=O)CC2)c1 | . | 3.2µM | . | . | . | .
O=C(CCl)NN=C(c1ccccc1)c1ccccc1 | . | . | 25µM | . | 11µM | .
Nc1ccc(Br)c2cccnc12 | . | . | . | ? | 50µM | .
COc1cccc(NC(=O)CSc2nc3ccc(NC(=O)c4ccco4)cc3s2)c1 | . | . | 40µM | ? | . | .
Cn1nnnc1Sc1ncnc2scc(-c3ccc(Br)cc3)c12 | / | / | 17.8µM | / | / | /
CCC(=O)NNc1ncnc2c1cnn2-c1ccc(C)c(Cl)c1 | . | . | . | / | . | ?
CCOc1ccc(C(=O)Nc2ccc3nc(SCc4ccccc4)sc3c2)cc1 | 10µM | ? | . | . | . | .
COc1ccc(C2CC(c3ccccc3O)=NN2c2ccccc2)cc1 (centres undefined) | .[7.34 µM] | ? | . | . | / | .
SMILES | Vaccinia Venus | VACV mCherry inh | FMDV inh | Marburg entry inh | Sm TGR inh | LASV entry inh
Cc1[nH]c2ccccc2c1C(=O)CN1CC(C)OC(C)C1 (centres undefined) | . | . | . | . | 32µM | .
N#CC1=C(N)OC2=C(CC/C2=C\c2ccccc2Cl)C1c1ccccc1Cl (centres undefined) | ? | ? | . | . | . | /
Cc1nn(CC(O)CN2c3ccccc3Sc3ccccc32)c(C)c1Br (centres undefined) | ? | ? | ? | 11µM | . | ?
CC1CCN(CC(=O)c2ccccc2Cl)CC1 | . | . | . | . | . | .
O=C(Cn1cc(C(=O)c2ccncc2)c(=O)c2cc(F)ccc21)Nc1ccc(Cl)cc1 | .[7.34 µM] | .[7.34 µM] | . | / | . | .
Cc1cccc(NC(=S)NNC(=O)c2cccc([N+](=O)[O-])c2)c1 | .[7.34 µM] | .[7.34 µM] | . | . | . | .
S=c1nc[nH]c2nc[nH]c12 | . | . | ? | / | 15.8µM! | /
COc1cccc(-c2cc(-c3cccnc3)nc(N)c2C#N)c1 | / | / | . | / | . | /
COC1=C[C@H](C(=O)NCCOC(C)=O)[C@@]2(C)Cc3ccccc3[C@@H]2CC1=O | / | / | / | . | / | /
CS(=O)(=O)Oc1ccc(Br)c2cccnc12 | . | . | . | / | . | /
Oc1cc(-c2nc3ccccc3s2)cc2c1OCCN(Cc1cccn1-c1nccs1)C2 | . | . | . | / | / | /
N#CC1=C(N2CCOCC2)/C(=C\c2ccccc2)CC1 | . | . | . | . | . | .
CCCCCC(=O)N1CCN(CCN=CC2=C(O)CC(c3ccc(OC)cc3)CC2=O)CC1 (centres undefined) | . | . | . | . | 50.1µM | .
CC(Oc1ccc(Cl)cc1Cl)c1nc(-c2ccc(NC(=O)c3cccnc3)cc2)no1 (centres undefined) | ? | / | 28µM | 11µM | . | ?
